DT40 TDP1 CPT = DT40-hTDP1 cell growth loss with CPT. chicken DT40 Tdp1-/-;hTDP1 cells + 20 nM CPT, ATP luminescence, 48 h. Potency, µM (series often up to 46.2 µM), for the others: at the highest dose activity change, negative = growth inhibition, most hits filed as inhibitors. actives 12% (n = 420,000); further: potency means the concentration at half of the fitted maximal effect; on the % scale 0 is the no-effect control and ±100 the full control effect; nearly all actives have a fitted effect of over 55% in size
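Chicken DT40 Tdp1-/- cells complemented with human TDP1, 400 cells/well, exposed to compounds plus 20 nM camptothecin for at least 48 h at 37 C; viability read as ATP content by CellTiter-Glo luminescence.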
IL-1B inflam inh = blocks inflammasome-driven IL-1 beta release; actives 4.7% (n = 360,000); activity change, % at 57.5 µM; THP-1 LPS/ATP IL-1B secretion, AlphaLISA, 16 h; active compounds read low; in the data active means activity change below about -50%; inconclusive means mostly about -30% to -49%; further: on the % scale 0 is the no-effect control and ±100 the full control effect
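THP-1 cells pretreated 1 hr with compounds (up to 57.5 uM final), then stimulated with LPS (250 ng/mL final) plus ATP (1.25 mM final); secreted IL-1B measured by AlphaLISA after 16 hr, decreased signal indicating inhibition.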
HepG2 viability = kills HepG2 cells in TGF-b inhibitor counter-screen; HepG2 CAGA-GFP viability, ATP luminescence, 18 h; Potency, µM (titrated, usually from 46.1 µM), for inactives: top-dose activity change, negative = cytotoxicity, usual class: cytotoxic; actives 0.76% (n = 410,000); further: potency means the concentration at half of the fitted maximal effect
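HepG2 CAGA-GFP cells (1000/well, DMEM with 1% FBS) received compound, then TGF-beta at 500 pg/mL final, and were incubated 18 hours at 37 degrees C. Viability was read by CellTiter-Glo luminescence. Media-only wells were set as complete cell-killing and DMSO as no toxicity.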
S-ASM inh = blocks human secretory acid sphingomyelinase | P17405 | placental ASM, HMU-PC fluorogenic substrate, 60 min | Potency, µM (titrated, usually from 57.5 µM), inactives show at the highest dose activity change, negative = inhibition, actives largely listed as inhibitors | actives 0.006% (n = 340,000) | AID 504937; further: potency means the concentration at half of the fitted maximal effect
Target sequence (P17405 47-631 limits assumed): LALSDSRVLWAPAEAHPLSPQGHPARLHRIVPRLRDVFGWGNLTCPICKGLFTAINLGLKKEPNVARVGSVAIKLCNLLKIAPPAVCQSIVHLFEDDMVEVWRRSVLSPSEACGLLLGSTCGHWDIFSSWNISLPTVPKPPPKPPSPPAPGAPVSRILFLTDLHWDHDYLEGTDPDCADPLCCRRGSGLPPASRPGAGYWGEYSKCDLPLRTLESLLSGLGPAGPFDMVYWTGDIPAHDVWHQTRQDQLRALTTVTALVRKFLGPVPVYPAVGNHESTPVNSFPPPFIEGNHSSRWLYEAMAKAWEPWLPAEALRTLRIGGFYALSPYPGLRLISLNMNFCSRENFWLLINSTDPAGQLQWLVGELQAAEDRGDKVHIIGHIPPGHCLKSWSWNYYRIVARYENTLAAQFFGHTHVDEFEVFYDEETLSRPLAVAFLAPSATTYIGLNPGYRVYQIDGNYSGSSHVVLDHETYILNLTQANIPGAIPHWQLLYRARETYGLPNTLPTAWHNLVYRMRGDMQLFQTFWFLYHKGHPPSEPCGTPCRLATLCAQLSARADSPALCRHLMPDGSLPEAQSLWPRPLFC
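HMU-PC0 cleavage (9 uM final) by human placental ASM, 60 min at 37 °C following 10 min compound exposure at RT; stopped at pH 10, fluorescence Ex 386/Em 447 nm.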
TGFb SMAD3 inh = blocks TGF-b signaling; actives 1.2% (n = 410,000); Potency, µM (titrated, usually from 46.1 µM), inactives show at the highest dose activity, negative = inhibition, usual class: inhibitors; HepG2 CAGA-GFP TGF-b/SMAD3 reporter, GFP fluorescence, 18 h; TGF-beta stimulated, 500 pg/mL final; further: potency means the concentration at half of the fitted maximal effect; on the % scale 0 is the no-effect control and ±100 the full control effect; nearly all actives have a fitted effect of over 65% in size
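HEPG2 CAGA-GFP reporter cells (1000/well, DMEM with 1% FBS) received compounds, then recombinant TGF-beta at 500 pg/mL final for 18 hours at 37 degrees C. Per-cell GFP summed per well was normalised to unstimulated and stimulated DMSO controls before curve fitting.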
DT40 TDP1 no CPT = qHTS for Inhibitors of human tyrosyl-DNA phosphodiesterase 1 (TDP1): qHTS in cells in absence of CPT; actives 15% (n = 420,000); Potency, µM (highest dose often 46.2 µM), for the others: top-dose activity change, negative = growth inhibition, most hits filed as inhibitors; AID 686978, 2013; DT40 Tdp1-/- hTDP1 cells, no CPT, ATP luminescence, 48 h; further: potency means the concentration at half of the fitted maximal effect; on the % scale 0 is the no-effect control and ±100 the full control effect; nearly all actives have a fitted effect of over 55% in size
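Seeded 400 DT40-hTDP1 cells/well (vehicle DMSO, no 20 nM CPT); pinned compounds; ≥48 hr at 37 °C; CellTiter-Glo luminescence as viability measure.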
Starred values were filed as active, the others as inactive; u = inconclusive; x = no result given. Hits are enriched below; roughly 19% of the tested compounds scored in any of these assays. Unless noted, the call rests on the fitted dose curve; in most records, active means well fitted curve in the direction sought with a large enough effect; inconclusive means small, poorly fitted or top-dose-only effect, or another doubt; inactive means no such curve, though single readings can be large; an effect the other way counts as inactive or inconclusive.

SMILES	DT40 TDP1 CPT	IL-1B inflam inh	HepG2 viability	S-ASM inh	TGFb SMAD3 inh	DT40 TDP1 no CPT
CCN1CCSc2ccc(C(=O)NCc3ccc(OC)cc3)cc21	-65%	x	-34%	x	0%	u
CCOC(=O)C1=C(COc2ccccc2)NC(=O)NC1c1cccc([N+](=O)[O-])c1 (stereo unspecified)	3%	u	-9%	0%	7%	-10%
Cc1ccc(S(=O)(=O)C2CS(=O)(=O)CC2O)cc1 (stereo unspecified)	1%	-4	-4%	1%	u	0%
Cc1ccc(NC(=O)CN(C)C(=O)c2ccccc2Sc2ccccc2C#N)cc1	u	-20	-15%	0%	-2%	15µM*
COc1ccc(C(=O)N(CC(=O)Nc2sc(C)c(C)c2C(N)=O)C2CCCC2)cc1	u	6	6%	-4%	4%	u
CCc1cc(C(=O)Nc2cc(Cl)ccc2N2CCN(C)CC2)sc1C	u	-10	-18%	0%	-13%	23µM*
COc1cccc(C2C=C(c3ccc(C)c(C)c3)Nc3nnnn32)c1OC (stereo unspecified)	5.2µM*	x	-21%	x	-2%	3.7µM*
O=C(O)CCNc1ccc(NCCC(=O)O)c2c1C(=O)c1ccccc1C2=O	u	0	-21%	8%	2%	u
CC(C)OC(=O)N(C)C[C@@H]1OCc2cnnn2CCCC(=O)N([C@@H](C)CO)C[C@@H]1C	20%	3	-13%	x	-9%	-22%
O=[N+]([O-])c1cc(/C=N/Nc2nc(N3CCCCC3)nc(N3CCCCC3)n2)ccc1O	14%	11	-22%	2%	0%	u
Cc1cc(C(=O)NCCCN2CCN(c3cc(Cl)ccc3C)CC2)n(-c2ccccc2)n1	10µM*	-9	-41%	5%	-26%	u
O=C(N/N=C/c1ccccc1[N+](=O)[O-])c1ccc2c(c1)OCCO2	-23%	-18	-11%	-1%	6%	-18%
COc1ccc(Cl)cc1NC(=O)CN1C(=O)CSc2ccc(S(=O)(=O)N3CCCC3)cc21	16µM*	x	-8%	x	-11%	23µM*
O=C(COc1ccccc1-c1ccccc1)NCc1ccco1	-31%	-51*	-8%	1%	-6%	-26%
C[C@@H]1CCCCO[C@@H](CN(C)S(=O)(=O)c2cccs2)[C@@H](C)CN([C@H](C)CO)C(=O)c2cc(NS(=O)(=O)c3ccccc3)ccc2O1	16µM*	u	1%	x	u	8.2µM*
COc1cc2[nH]c(=O)n(CCC(=O)N3CCN(c4ccc(Cl)cc4)CC3)c(=O)c2cc1OC	-21%	x	2%	x	2%	-25%
CC(C)CC(=O)N1c2nc(C(C)C)nn2C2(CCCCC2)[C@@H]2CCCC[C@@H]21	4%	x	-12%	x	-5%	u
C[C@H](NC(=O)c1nc[nH]c1C(=O)N[C@@H](Cc1ccccc1)C(=O)OCc1ccccc1)C(=O)OC(C)(C)C	u	14	-8%	-9%	u	-28%
COc1ccc(N=c2cc(-c3ccc(O)cc3)oc3ccccc23)cc1	u	-98*	4%	-6%	u	u
CCC(=O)N1c2ccccc2CC1C(=O)NCc1ccccc1C (stereo unspecified)	-13%	x	16%	x	u	-4%
CCC(C)NC(=O)C1CCN(C(=O)c2cc3sccc3n2Cc2ccc(Cl)cc2)CC1 (stereo unspecified)	3.7µM*	x	-7%	x	u	2.1µM*
CCOC(=O)c1noc2c1CCC2	22%	2	x	x	x	14%
Cc1ccnc(Nc2nc(-c3ccc(F)cc3)cs2)c1	u	-93*	-76%	1%	-14%	u
COc1ccc(CCn2cc3c(c2-c2ccccc2Br)c(=O)n(C)c(=O)n3C)cc1OC	21µM*	x	-28%	x	u	16µM*
CN(C)C1=NCCN1CCC1CCCCC1	12µM*	-3	-13%	9%	1%	u
SMILES	DT40 TDP1 CPT	IL-1B inflam inh	HepG2 viability	S-ASM inh	TGFb SMAD3 inh	DT40 TDP1 no CPT
C=CCn1c(-c2cccnc2Cl)nc2cc(Cl)c(Cl)cc21	18µM*	-2	-15%	27%	-3%	u
CCS(=O)(=O)c1ccc(O)c(NC(=O)/C=C/c2ccccc2)c1	0%	14	-5%	-2%	9%	-9%
COc1ccc(-c2cc(C(=O)NCc3cccc(Cl)c3)[nH]n2)c(C)c1	u	-18	-23%	x	-5%	u
CC(C(=O)c1ccc(-c2ccccc2)cc1)[n+]1cccc(NC(=O)c2ccccc2)c1 (stereo unspecified)	18µM*	u	-28%	-11%	u	15µM*
CCOC(=O)c1ccc(CN(Cc2ccccc2C)S(=O)(=O)c2ccc(F)c(C)c2)cc1	u	x	-13%	x	-24%	u
CCn1c(C(=O)NCc2ccc(F)cc2)cc2oc3ccccc3c21	21µM*	x	-26%	x	u	u
CCN1CCN(S(=O)(=O)c2ccc(Cl)c(C(=O)N(C)Cc3cccc(Cl)c3Cl)c2)CC1	16µM*	-69*	-18%	4%	u	21µM*
Cc1ccc(NS(=O)(=O)c2ccc(C)c(NC(=O)c3ccc(S(=O)(=O)N4CCCCCC4)cc3)c2)c(C)c1	18µM*	8	-5%	x	1%	10µM*
CCN(CC)c1ccc(NC(=O)CN2CCN(S(=O)(=O)c3ccc(C(C)C)cc3)CC2)cc1	u	x	-15%	x	u	u
